The campaign covered roughly 340,000 compounds. About 12,000 (3.5%) were called active. Another 18% or so got no clear call; they are omitted. The list comes from a sample in which actives are over-represented; it also holds similar structures and randomly drawn compounds. Unmarked numbers belong to inactive results. Calls come from the whole dose curve; as a rule, active = well fitted inhibition curve with a large enough effect; inconclusive = small, poorly fitted or top-dose-only effect, or another doubt; inactive = no such curve, though single readings can be large or run the other way. Non-standard residues stand in square brackets, D forms with d. Residues, ends and D or L forms follow the SMILES beside them. ξ: configuration not given here. Ac5c = NC1(C(=O)O)CCCC1; ξS = NC(CO)C(=O)O
experiment: qHTS Assay for Inhibitors of Hepatitis C Virus (HCV); details: Huh7.5.1 HCVcc-Cre infection, luciferase reporter, 44 h; series mostly up to 41.8 µM; activity change, negative = inhibition: at the top concentration
Summary of the method: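 Antiviral activity was scored by luciferase reporter output from cells infected with HCVcc-Cre (~0.5 moi) in presence of compound, 44 h infection period, cells seeded 1,000/well 4 h prior.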
% is set by controls: 0 for no effect and ±100 for the full control effect; potency is the fitted concentration of half-maximal effect.

In order of falling “activity change, negative = inhibition” value:
1. COc1ccc(OCC(O)CNCCNc2nccc(C(F)(F)F)n2)cc1 (stereo not drawn)  28.7%
2. CCOC(=O)c1ccccc1NC(=O)CSc1nc2c(sc(=S)n2CC)c(=O)[nH]1  18.2%
3. COc1ccc(/C=N/NC(=O)c2cccc(C(F)(F)F)c2)cc1  17.5%
4. CS(=O)(=O)c1ccc(C(=O)NNC(=O)c2cccs2)cc1  16.1%
5. Cc1ccc(CNC(=O)COC(=O)C2CCC2)cc1  15.2%
6. Cc1nnc(NC(=O)/C=C/c2ccco2)s1  13%
7. N#CC1(NC(=O)COC(=O)Cc2n[nH]c(=O)c3ccccc23)CCCCC1  12.1%
8. CCOC(=O)C(CO)NC(=O)C1(NC(C)=O)CCCC1 (stereo not drawn) (Ac-[Ac5c]-[ξS]-OEt)  10.5%
9. COc1ccccc1CNC(=O)COC(=O)c1sc(C)nc1C  8.83%
10. CC(=O)Nc1ccc(-c2cn3cccnc3n2)cc1  7.55%
11. Oc1ccc(CN2CCN(c3ncccn3)CC2)cc1  7.41%
12. Cc1ccc2c(O)c(Cc3ccccc3)c(=O)[nH]c2n1  7%
13. OCC1(CCc2ccccc2)CCN(Cc2ccc3nsnc3c2)CC1  6.6%
14. CC1CCN(Cc2nc(-c3ccc(Cl)cc3)no2)CC1  5.28%
15. Cc1nc(-c2ccc(F)cc2)c(CC(=O)N(C)CC(=O)Nc2c(C)cccc2C)s1  5.17%
16. Cc1cc(O)c(Sc2ccccc2)c(=O)o1  4.91%
17. COc1ccc(-c2nnc(SC(C)C(=O)NC3CC3)o2)cc1 (stereo not drawn)  4.88%
18. O=C(N=C1SC2CS(=O)(=O)CC2N1c1ccccc1)c1ccccc1 (stereo not drawn)  4.87%
19. COc1ccc2c(c1)O/C(=C\c1ccccc1O)C2=O  2.33%
20. O=C(NCCN1C(=O)S/C(=C\c2cccnc2)C1=O)c1cccc(OC(F)F)c1  1.89%
21. COc1ccc(OC)c(S(=O)(=O)Nc2c(C)nn(C)c2C)c1  1.56%
22. COc1ccc(S(=O)(=O)N2CCN(CC(=O)N3CCOCC3)CC2)cc1OC  1.25%
23. CC1(c2ccc(Cl)cc2Cl)NC(=O)N(CC(=O)Nc2cccnc2Cl)C1=O (stereo not drawn)  0.453%
24. CCN(C(=O)CSc1nnnn1-c1ccc(OC)cc1)C1CCS(=O)(=O)C1 (stereo not drawn)  0.363%
25. Oc1cc2c(cc1CN1CCN(c3ccccc3)CC1)OCO2  -1.36%
26. CC(Oc1ccc(Br)cc1)C(=O)NC1CCCCCC1 (stereo not drawn)  -2.46%
27. O=C(c1ccncc1)N1CCN(S(=O)(=O)c2cc(C(F)(F)F)cc(C(F)(F)F)c2)CC1  -2.48%
28. O=C1C=C(c2cccc(Cl)c2O)C[C@@H](c2ccc(F)cc2)C1  -2.53%
29. NC1=NOC(=O)C1C1CCCCC1 (stereo not drawn)  -2.58%
30. CCN1CCN(CCCCOc2ccccc2F)CC1  -5.52%
31. O=C1C=C(c2cccc(Cl)c2)C[C@@H](c2ccc(F)cc2)C1  -5.95%
32. O=C(/C=C/c1ccco1)Nc1cccc(-c2nc3ccccc3[nH]2)c1  -7.35%
33. Cc1cc(C)c(C=NNc2nc3c([nH]2)c(=O)n(C)c(=O)n3C)c(C)c1  -8.43%
34. CCOc1ccc(CCNC(=O)COC(=O)C2CCN(S(=O)(=O)c3ccccc3)CC2)cc1OCC  -13.1%
35. COc1cc2cc(C(=O)N/N=C/c3cccc(OC)c3OC)[nH]c2cc1OC  -14.6%
36. CCOc1ccc(N2CC(C(=O)NCCN3C(=O)S/C(=C\c4cccnc4)C3=O)CC2=O)cc1 (stereo not drawn)  -16.4%
37. C#CCOCCOCCOCCNc1nc(N2CCN(C(=O)[C@H](CCCN=C(N)N)n3cc(C(N)[C@@H](C)CC)nn3)CC2)nc(N2CCN(C(=O)[C@H](CO)n3cc([C@@H](N)C(C)C)nn3)CC2)n1 (stereo partly drawn)  -18.2%
38. COc1ccccc1OCCCCCCN1CCN(C)CC1  -18.9%
39. Nc1nnc(SCC(=O)NCC(=O)Nc2ccc(F)c(F)c2F)s1  -23.5%
40. CN(Cc1ccccn1)Cc1nc(-c2ccc(Cl)cc2)no1  -23.6%
41. CCOc1cc(-c2cc(-c3ccc(OC)cc3)nc(N)c2C#N)ccc1O  -24.5%
42. N#CC1=C(N)Oc2cc(N)ccc2C1c1ccccc1 (stereo not drawn)  -25.3%
43. Cc1nn(-c2ncccn2)c2c1C(=O)CC(C)(C)C2Br (stereo not drawn)  -27.1%

In the case of `O=C1C=C(c2ccnc3cc(Cl)ccc23)C[C@@H](c2ccc3c(c2)OCO3)C1`, the Potency was 3.16 µM (active).
In the case of `CCN1CC(CN(C)Cc2nc(-c3ccc(Cl)cc3)no2)CC1=O` (stereo not drawn), the Potency was 11.2 µM (active).
For `CCOc1cc(-c2cc(-c3ccc(NC(C)=O)cc3)nc(N)c2C#N)ccc1O`, the Potency was 11.2 µM (active).
In the case of `CN1CCN(CCCCOc2cccc3ccccc23)CC1`, the Potency was 10 µM (active).
With `CCOc1ccc2[nH]c(C(=O)N/N=C/c3cccc(OC)c3OC)cc2c1` the Potency was 12.6 µM (active).
In the case of `Oc1c(CN2CCN(c3ccc(F)cc3)CC2)cc(Cl)c2cccnc12`, the Potency was 3.55 µM (active).
With `CC(C)(C)CC(C)(C)NCC(O)COCCOc1ccc(Br)cc1` (stereo not drawn) the Potency was 6.31 µM (active).
With `O=C(/C=C/c1ccco1)Nc1ccc(Oc2ccccc2)cc1` the Potency was 14.1 µM (active).
In the case of `Cc1cc(OCCCC(=O)NCCN2C(=O)S/C(=C\c3cccnc3)C2=O)ccc1Cl`, the Potency was 10 µM (active).
With `Cc1cccc(-c2ncc(CN3CCC(CO)(CCCc4ccccc4)CC3)cn2)c1` the Potency was 10 µM (active).

Reference: PubChem BioAssay AID651820 (National Center for Advancing Translational Sciences (NCATS), 2012)
